From PubChem BioAssay (NCATS)
Records with an inconclusive call do not appear. A call without a number means that no potency is given here. Activity calls are given as the source filed them. The call rests on the fitted dose curve; in most records, active means well fitted curve in the direction sought with a large enough effect; inconclusive means small, poorly fitted or top-dose-only effect, or another doubt; inactive means no such curve, though single readings can be large; an effect the other way counts as inactive or inconclusive.

Legend:
[1] = molecular target: Rap guanine nucleotide exchange factor 3 (Homo sapiens) (UniProt O95398); test: Confirmatory qHTS for antagonist of cAMP-regulated guanine nucleotide exchange factor 3 (EPAC1) (AID 1645880); conditions: EPAC1 Rap1B-BODIPY-GDP exchange, fluorescence; activity, negative = inhibition: at 115 µM (top of the series); further: nearly all actives have a fitted effect of over 55% in size; further: potency means the concentration at half of the fitted maximal effect
Chain of Rap guanine nucleotide exchange factor 3 (Homo sapiens) (O95398 whole entry, looked up): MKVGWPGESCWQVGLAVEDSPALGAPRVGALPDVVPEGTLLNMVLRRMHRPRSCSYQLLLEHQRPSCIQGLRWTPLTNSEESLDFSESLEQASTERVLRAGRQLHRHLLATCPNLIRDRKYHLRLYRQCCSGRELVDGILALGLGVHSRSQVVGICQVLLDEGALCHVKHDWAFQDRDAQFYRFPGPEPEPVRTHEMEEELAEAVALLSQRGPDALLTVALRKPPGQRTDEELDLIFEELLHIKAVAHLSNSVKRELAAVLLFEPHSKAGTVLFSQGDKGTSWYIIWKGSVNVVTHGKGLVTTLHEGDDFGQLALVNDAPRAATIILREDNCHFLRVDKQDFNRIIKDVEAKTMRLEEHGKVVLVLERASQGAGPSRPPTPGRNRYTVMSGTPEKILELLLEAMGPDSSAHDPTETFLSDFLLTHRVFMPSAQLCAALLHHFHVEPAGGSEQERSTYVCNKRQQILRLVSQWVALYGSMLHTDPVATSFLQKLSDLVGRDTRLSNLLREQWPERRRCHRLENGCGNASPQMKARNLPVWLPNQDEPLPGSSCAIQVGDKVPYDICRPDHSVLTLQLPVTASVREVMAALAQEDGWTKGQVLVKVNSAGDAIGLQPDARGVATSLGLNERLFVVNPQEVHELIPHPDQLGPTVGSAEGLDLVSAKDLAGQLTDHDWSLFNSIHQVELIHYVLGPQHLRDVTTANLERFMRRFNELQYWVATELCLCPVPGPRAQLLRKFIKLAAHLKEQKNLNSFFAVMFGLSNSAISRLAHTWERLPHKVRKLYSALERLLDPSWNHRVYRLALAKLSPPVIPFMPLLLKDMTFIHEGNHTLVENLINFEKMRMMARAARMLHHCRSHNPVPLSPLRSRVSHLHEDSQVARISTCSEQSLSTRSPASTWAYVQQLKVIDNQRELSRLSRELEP
In short: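 Nucleotide exchange uses 100 nM EPAC1, 250 nM RAP1B-BODIPY-GDP and 50 uM GDP, with compounds in a concentration-titration series. After 5 min at room temperature, fluorescence (480 nm ex/540 nm em) is read every 5 min for 30 min. Data are normalized to control ATA and DMSO.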

[2] = molecular target: Rap guanine nucleotide exchange factor 3 (Homo sapiens) (UniProt O95398); test: Confirmatory qHTS for agonist of cAMP-regulated guanine nucleotide exchange factor 3 (EPAC1) (AID 1645881);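 further: EPAC1 catalysed release of BODIPY-GDP from Rap1B seen as fluorescence loss; nearly all actives have a fitted effect of over 75% in size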
[3] = molecular target: Rap guanine nucleotide exchange factor 4 (Homo sapiens) (UniProt Q8WZA2); test: Confirmatory qHTS for agonist of cAMP-regulated guanine nucleotide exchange factor 4 (EPAC2) (AID 1645884);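 further: nucleotide exchange releases bodipy-GDP from Rap1 and this lowers its fluorescence; nearly all actives have a fitted effect of over 65% in size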
Chain of Rap guanine nucleotide exchange factor 4 (Homo sapiens) (Q8WZA2 whole entry, looked up): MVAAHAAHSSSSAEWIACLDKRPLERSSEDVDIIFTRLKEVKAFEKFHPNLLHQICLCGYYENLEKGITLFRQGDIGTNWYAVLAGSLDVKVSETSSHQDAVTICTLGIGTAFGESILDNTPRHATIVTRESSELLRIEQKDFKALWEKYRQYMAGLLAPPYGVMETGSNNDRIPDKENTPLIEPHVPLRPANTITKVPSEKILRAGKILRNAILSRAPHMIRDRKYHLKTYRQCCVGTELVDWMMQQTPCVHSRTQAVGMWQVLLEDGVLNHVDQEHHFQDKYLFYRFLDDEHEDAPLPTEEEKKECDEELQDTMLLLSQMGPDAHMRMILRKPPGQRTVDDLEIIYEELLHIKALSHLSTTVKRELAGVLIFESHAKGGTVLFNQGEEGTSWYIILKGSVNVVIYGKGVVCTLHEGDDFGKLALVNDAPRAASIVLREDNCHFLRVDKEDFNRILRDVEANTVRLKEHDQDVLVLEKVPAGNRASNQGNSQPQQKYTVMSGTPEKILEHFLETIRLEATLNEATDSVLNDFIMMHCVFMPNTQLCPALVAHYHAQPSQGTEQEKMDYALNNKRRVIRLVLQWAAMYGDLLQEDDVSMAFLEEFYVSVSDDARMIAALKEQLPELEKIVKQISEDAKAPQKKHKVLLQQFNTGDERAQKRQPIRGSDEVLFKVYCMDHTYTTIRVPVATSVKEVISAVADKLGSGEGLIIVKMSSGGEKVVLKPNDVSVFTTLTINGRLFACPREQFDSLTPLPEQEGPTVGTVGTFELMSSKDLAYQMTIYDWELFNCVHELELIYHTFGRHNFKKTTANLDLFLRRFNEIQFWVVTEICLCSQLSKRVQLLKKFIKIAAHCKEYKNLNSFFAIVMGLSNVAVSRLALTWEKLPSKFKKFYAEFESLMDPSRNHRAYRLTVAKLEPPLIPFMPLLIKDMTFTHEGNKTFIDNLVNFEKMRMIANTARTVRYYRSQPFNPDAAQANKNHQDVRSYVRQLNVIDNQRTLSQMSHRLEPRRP

[4] = molecular target: Rap guanine nucleotide exchange factor 4 (Homo sapiens) (UniProt Q8WZA2); test: Confirmatory qHTS for antagonist of cAMP-regulated guanine nucleotide exchange factor 4 (EPAC2) (AID 1645885); further: nearly all actives have a fitted effect of over 25% in size; further: potency means the concentration at half of the fitted maximal effect
[5] = molecular target: Rap guanine nucleotide exchange factor 3 (Homo sapiens) (UniProt O95398); test: Counterscreen qHTS for antagonist of cAMP-regulated guanine nucleotide exchange factor 3 (EPAC1) (AID 1645888);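 further: fluorescence loss as bound BODIPY-GDP is released from Rap1B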
In short: (§1)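 Rap1B-BODIPY-GDP 250 nM + GDP 50 uM; cpds 7-pt, final 9.74 nM–152 uM (activator mode) or from 7.32 nM upwards (inhibitor mode); RT; FI 480/540 nm at 5 and 30 min, then ± cAMP, reread.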

[6] = molecular target: Rap guanine nucleotide exchange factor 3 (Homo sapiens) (UniProt O95398); test: Counterscreen qHTS for agonist of cAMP-regulated guanine nucleotide exchange factor 3 (EPAC1) (AID 1645889); further: nearly all actives have a fitted effect of over 40% in size; further: potency means the concentration at half of the fitted maximal effect
In short: as §1

Structure (SMILES)	Potency [1]	Potency [2]	activation [3]	Potency [4]	activity change, negative = inhibition [5]	activation [6]	Potency [3]	Potency [5]	Potency [6]	outcome [4]
COc1cccc(CN(C)CC(=O)Nc2c(C)cccc2C(C)C)c1	inactive	inactive	9.26% [at 17.1 µM, percent relative to cAMP agonist control] (inactive)	inactive	-8.13% [at 30.8 µM] (inactive)	14.6% [at 30.8 µM] (inactive)	–	–	–	–
O=C(Cc1ccccc1Cl)Nc1ccc(S(=O)(=O)N2CCOCC2)cc1	inactive	inactive	–	–	–	–	inactive	–	–	–
Cc1ccc2c(c1)NC(=O)C(CC(=O)N(C)Cc1ccccc1)O2 (stereo not given)	inactive	inactive	3.24% [at 17.1 µM, percent relative to cAMP agonist control] (inactive)	inactive	-5.86% [at 30.8 µM] (inactive)	9.9% [at 30.8 µM] (inactive)	–	–	–	–
COc1cccc(NS(=O)(=O)c2ccc3c(c2)C2C=CCC2C(c2ccc(C(=O)O)cc2)N3)c1 (stereo not given)	9.53 µM (active)	inactive	–	inactive	–	–	inactive	inactive	–	–
Cc1ccc(S(=O)(=O)Nc2cc(C(=O)NCCN3CCCC3)ccc2N2CCCCC2)cc1	inactive	inactive	–	inactive	–	–	inactive	inactive	inactive	–
COc1ccc(-c2cc(=O)oc3c(O)c(O)ccc23)cc1	8.49 µM (active)	inactive	–	inactive	–	–	inactive	inactive	inactive	–
Cc1ccn2c(=O)c(NC(=O)c3ccc(Br)o3)c(C)nc2c1	inactive	inactive	4.58% [at 17.1 µM, percent relative to cAMP agonist control] (inactive)	inactive	-1.7% [at 30.8 µM] (inactive)	-2.62% [at 30.8 µM] (inactive)	–	–	–	–
COc1ccc(C2CC(c3ccccc3OC(C)=O)=NN2C(C)=O)cc1 (stereo not given)	inactive	inactive	–	inactive	–	–	inactive	inactive	inactive	–
COc1ccc(/C=N/Nc2ncnc3sc(C)c(C)c23)cc1	inactive	inactive	–	inactive	–	–	inactive	inactive	inactive	–
CC1CCN(C2(O)C(=O)Nc3ccc(Br)cc32)CC1 (stereo not given)	inactive	–	–	–	–	–	–	–	–	–
CCC(C)(C)NC(=O)C(c1ccccn1)N(C(=O)c1csnn1)C1CCCCC1 (stereo not given)	inactive	inactive	–	inactive	–	–	inactive	inactive	inactive	–
COc1ccc(C(=O)Nc2cccc(/C=C(/CCC(=O)O)c3nc4ccccc4s3)c2)cc1	15.1 µM (active)	inactive	–	inactive	–	–	inactive	inactive	inactive	–
Cc1[nH][nH]c(=O)c1C(c1c(C)[nH][nH]c1=O)c1cn(Cc2cccc3ccccc23)c2ccccc12	75.7 µM (active)	inactive	–	inactive	–	–	inactive	inactive	12.6 µM (active)	–
C=C1CCC(O)C/C1=C\C=C1/CCCC2(C)C1CCC2C(C)CCCC(C)C (stereo not given)	55.9 µM (active)	inactive	–	39.3 µM (active)	–	–	inactive	–	–	–
O=C1C2CCCN2C(c2ccccc2F)N1c1cccc(Cl)c1 (stereo not given)	inactive	inactive	0.711% [at 17.1 µM, percent relative to cAMP agonist control] (inactive)	inactive	-15.2% [at 30.8 µM] (inactive)	–	–	–	–	–
COCCCn1c(=N)c(C(=O)NCc2cccnc2)cc2c(=O)n3cccc(C)c3nc21	inactive	inactive	–	–	–	–	inactive	inactive	inactive	inactive [at 12.7 µM]
COc1cccc2c1OC1(C)CC2/C(=C(\C)O)C(=O)N1 (stereo not given)	inactive	inactive	–	inactive	–	–	inactive	inactive	inactive	–
C/C(=N\NS(=O)(=O)c1ccccc1)c1cc(Cl)cc(Cl)c1O	33.8 µM (active)	inactive	–	21.3 µM (active)	–	–	inactive	inactive	inactive	–
O=C(NC1CCC(O)CC1)c1ccc(S(=O)(=O)NCc2ccco2)cc1 (stereo not given)	inactive	inactive	–	inactive	–	–	inactive	inactive	–	–
COc1cc(CNc2ccc(O)cc2)cc(Br)c1OCc1ccccc1	inactive	inactive	–	inactive	–	–	inactive	inactive	inactive	–
Cc1ccc(Nc2ccc(N3CCN(C(=O)c4ccc([N+](=O)[O-])cc4)CC3)nn2)cc1	inactive	inactive	–	inactive	–	–	inactive	inactive	inactive	–
CN1CC=C2C(C#N)=C(N)C(C#N)(C#N)C(c3ccsc3)C2C1 (stereo not given)	inactive	–	–	–	–	–	–	–	–	–

Structure (SMILES)	Potency [1]	Potency [2]	activation [3]	Potency [4]	activity change, negative = inhibition [5]	activation [6]	Potency [3]	Potency [5]	Potency [6]	outcome [4]
CCc1nnc(NS(=O)(=O)c2ccc(NCc3cc(Cl)ccc3O)cc2)s1	39.8 µM (active)	inactive	-0.696% [at 17.1 µM, percent relative to cAMP agonist control] (inactive)	inactive	-8.7% [at 30.8 µM] (inactive)	–	–	–	–	–
CCCCNC(=O)c1cc(-c2ccc3c(c2)OCO3)on1	inactive	inactive	–	inactive	–	–	inactive	inactive	–	–
CCOC(=O)COc1ccc(Br)cc1/C=C/c1[nH]c(=O)[nH]c(=O)c1[N+](=O)[O-]	7.57 µM (active)	inactive	–	inactive	–	–	inactive	inactive	–	–
CCCCCCc1cc2cc(-c3nnc(-c4ccc(C)cc4)o3)c(=O)oc2cc1O	inactive	inactive	–	–	–	–	inactive	–	–	–
COc1ccc(NC(=O)N2CCN3CCCCC3C2)cc1OC (stereo not given)	inactive	inactive	–	inactive	–	–	inactive	inactive	inactive	–
O=C(CN(Cc1ccco1)C(=O)c1ccc(Cl)cc1)Nc1c(Cl)cc(Cl)cc1Cl	inactive	inactive	–	inactive	–	–	inactive	inactive	inactive	–
Cc1ccc(N=Cc2cc(Cc3ccccc3Cl)cc([N+](=O)[O-])c2O)c(O)c1	10.7 µM (active)	inactive	–	inactive	–	–	inactive	inactive	inactive	–
CCN1CCN(c2ccc(S(=O)(=O)N3CCOCC3)cc2NC(=O)c2cc(Cl)nc3ccccc23)CC1	inactive	inactive	4.04% [at 17.1 µM, percent relative to cAMP agonist control] (inactive)	inactive	7.51% [at 30.8 µM] (inactive)	–	–	–	–	–
O=C(CSc1nc2ccsc2c(=O)n1CC1CCC(C(=O)O)CC1)c1ccc(Cl)cc1 (stereo not given)	47.8 µM (active)	inactive	–	inactive	–	–	inactive	inactive	inactive	–
C=C1CCC(O)C/C1=C\C=C1/CCCC2(C)C1CCC2C(C)/C=C/C(C)C(C)C (stereo not given)	inactive	inactive	–	inactive	–	–	inactive	–	–	–
Cc1ccc(-c2ccc(CCC(=O)O)n2-c2ccc(C(C)C)cc2)cc1	75.7 µM (active)	inactive	–	inactive	–	–	inactive	–	–	–
CCOc1cnc(-c2c(-c3c(Cl)cccc3Cl)noc2C)o1	inactive	inactive	1.16% [at 17.1 µM, percent relative to cAMP agonist control] (inactive)	inactive	-6.2% [at 30.8 µM] (inactive)	12% [at 30.8 µM] (inactive)	–	–	–	–
COc1ccc(N2C(=O)[C@H]3CCC=C[C@H]3[C@@H]2c2ccccc2Br)cc1	inactive	inactive	–	–	–	–	–	–	–	–
Cc1[nH]n(-c2ccccc2)c(=O)c1C(c1ccc(C(=O)O)cc1)c1c(C)[nH]n(-c2ccccc2)c1=O	inactive	inactive	–	inactive	–	–	inactive	inactive	1.78 µM (active)	–
Cc1cc(-c2ccc(F)cc2)n2ncc(-c3ccccc3)c2n1	inactive	inactive	–	inactive	–	–	inactive	inactive	inactive	–
O=C(CCCOc1ccccc1)Nc1ccc(Cl)cn1	inactive	inactive	–	inactive	–	–	inactive	inactive	inactive	–
COc1ccc(/C(N)=N/OC(=O)c2ccc(C)c([N+](=O)[O-])c2)cc1	inactive	inactive	8.03% [at 17.1 µM, percent relative to cAMP agonist control] (inactive)	inactive	4.78% [at 30.8 µM] (inactive)	–	–	–	–	–
O=C(c1ccccc1)c1coc2ccc(O)c(Cl)c12	inactive	inactive	4.32% [at 17.1 µM, percent relative to cAMP agonist control] (inactive)	inactive	-20.3% [at 30.8 µM] (inactive)	44.7% [at 30.8 µM] (inactive)	–	–	–	–
COc1ccc(S(=O)(=O)NC(CCSC)C(=O)NC2CCCCC2)cc1 (stereo not given)	inactive	inactive	–	inactive	–	–	inactive	inactive	inactive	–
CC1CCC/C(=C\Nc2ccc(O)cc2)C1=O (stereo not given)	inactive	inactive	6.29% [at 17.1 µM, percent relative to cAMP agonist control] (inactive)	inactive	-12.6% [at 30.8 µM] (inactive)	3.58% [at 30.8 µM] (inactive)	–	–	–	–
O=C(Nc1ccccc1C(=O)O)c1cccc(S(=O)(=O)Nc2ccc(Br)cc2)c1	75.7 µM (active)	inactive	–	42.6 µM (active)	–	–	inactive	inactive	inactive	–
COc1ccc([C@@H]2[C@@H]3C(=O)N(C(C)(C)C)C(=O)[C@@H]3[C@]3(Cc4ccccc4)C(=O)N(c4cccc(Br)c4)C(=O)N23)cc1	inactive	inactive	2.72% [at 17.1 µM, percent relative to cAMP agonist control] (inactive)	inactive	-15.9% [at 30.8 µM] (inactive)	10.3% [at 30.8 µM] (inactive)	–	–	–	–
